# Screening data deposited in PubChem BioAssay by National Center for Advancing Translational Sciences (NCATS).
# An excerpt weighted towards active compounds, which were near 17% of everything screened.
# HepG2 viability – qHTS for Inhibitors of TGF-b: Cytotox Counterscreen | HepG2 CAGA-GFP viability, ATP luminescence, 18 h | Potency, µM (top dose mostly 46.1 µM), inactives show at the top dose activity change, negative = cytotoxicity, usual class: cytotoxic | 410,000 tested, 0.76% active
#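 CellTiter-Glo luminescence gave cytotoxicity after 18 hours at 37 degrees C. The cells were HepG2 CAGA-GFP in 1% FBS DMEM, stimulated with 500 pg/mL TGF-beta after compound addition. %Activity was normalised to no-cell wells (complete cell-killing) and DMSO (no toxicity), and curves were fitted and classified.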
# HT1080 IDH1KD tx – qHTS for induction of synthetic lethality in tumor cells producing 2HG: qHTS for the HT-1080-IDH1KD cell line. AID 686971, 2013. 360,000 tested, 2% active. HT-1080 IDH1 knockdown viability, ATP luminescence, 48 h. Potency, µM (series often up to 46.1 µM), for inactives: at the top dose activity, negative = toxicity, hits mostly cytotoxic;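 further: 0% = DMSO wells and -100% = cell-free medium wells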
#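 % activity derives from luminescence (CellTiter-Glo), normalised to DMSO and no-cell wells. HT-1080-IDH1KD cells, 750/well, had 48 h compound exposure at 37 °C.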
# DT40 TDP1 CPT – qHTS for Inhibitors of human tyrosyl-DNA phosphodiesterase 1 (TDP1): qHTS in cells in presence of CPT; chicken DT40 Tdp1-/-;hTDP1 cells + 20 nM CPT, ATP luminescence, 48 h; Potency, µM (series often up to 46.2 µM), inactives show at the top dose activity change, negative = growth inhibition, hits mostly inhibitors; 420,000 tested, 12% active; AID 686979, 2013; further: on the % scale 0 is the no-effect control and ±100 the full control effect; nearly all actives have a fitted effect of over 55% in size
#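 Chicken DT40 Tdp1-/- cells stably complemented with human TDP1 were seeded at 400 cells/well in medium containing 20 nM camptothecin, exposed to pin-transferred compounds, and grown at 37 °C for at least 48 hr. Viability was read as ATP luminescence.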
# HT1080-NT tox – qHTS for induction of synthetic lethality in tumor cells producing 2HG: qHTS for the HT-1080-NT fibrosarcoma cell line; HT-1080-NT fibrosarcoma viability, CellTiter-Glo ATP luminescence, 48 h; 360,000 tested, 1.6% active; Potency, µM (top dose mostly 46.1 µM), for the others: at the highest dose activity, negative = less viability, actives largely listed as cytotoxic;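 further: NT is the 2HG producing partner of a matched IDH1 knockdown line; 0% = DMSO-treated cells and -100% = media-only wells without cells; nearly all actives have a fitted effect of over 55% in size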
#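 Read-out is CellTiter-Glo luminescence after 10 minutes at room temperature, following 48 hours' compound treatment of HT-1080-NT cells (750 cells/well, RPMI, 5% FBS, 37 degrees C).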
# TGFb SMAD3 inh – qHTS for Inhibitors of TGF-b; HepG2 CAGA-GFP TGF-b/SMAD3 reporter, GFP fluorescence, 18 h; TGF-beta stimulated, 500 pg/mL final; Potency, µM (titrated, usually from 46.1 µM), inactives show top-dose activity, negative = inhibition, usual class: inhibitors; 410,000 tested, 1.2% active; AID 588855, 2011; further: on the % scale 0 is the no-effect control and ±100 the full control effect; nearly all actives have a fitted effect of over 65% in size
#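 First, reporter cells (HEPG2 CAGA-GFP) rested 2 h at 37 degrees C. Next, compounds were pinned in and TGF-beta added to 500 pg/mL final. After 18 h, GFP was imaged per cell and summed per well.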
# TDP1 cell noCPT – qHTS for Inhibitors of human tyrosyl-DNA phosphodiesterase 1 (TDP1): qHTS in cells in absence of CPT; DT40 Tdp1-/- hTDP1 cells, no CPT, ATP luminescence, 48 h; 420,000 tested, 15% active; Potency, µM (highest dose often 46.2 µM), without a hit: top-dose activity change, negative = growth inhibition, most hits filed as inhibitors; further: on the % scale 0 is the no-effect control and ±100 the full control effect; nearly all actives have a fitted effect of over 55% in size
#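 No-CPT arm: Tdp1-/-;hTDP1 DT40 cells (400/well) plus compounds, incubated ≥48 hr at 37 °C. Readout CellTiter-Glo luminescence.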
# An asterisk follows results filed as active; ? = inconclusive; / = not tested or not shown; [ ] = remark or other dose. The call rests on the fitted dose curve; in most records, active means well fitted curve in the direction sought with a large enough effect; inconclusive means small, poorly fitted or top-dose-only effect, or another doubt; inactive means no such curve, though single readings can be large; an effect the other way counts as inactive or inconclusive. Potency means the concentration at half of the fitted maximal effect.
SMILES,HepG2 viability,HT1080 IDH1KD tx,DT40 TDP1 CPT,HT1080-NT tox,TGFb SMAD3 inh,TDP1 cell noCPT
O=C(NCc1ccccc1)C12CN(Cc3ccccc3)CC1C(c1cccc([N+](=O)[O-])c1)=NO2 (stereo not drawn),1%,0%,?,-7%,-5%,23µM*
COCCn1nnnc1C(c1ccc(C)cc1)N1CCN(Cc2ccc3c(c2)OCO3)CC1 (stereo not drawn),-4%,10%,16µM*,6%,29%,?
Cc1noc(C)c1NC(=O)N(C)C[C@H]1OCc2cnnn2CCCC(=O)N([C@H](C)CO)C[C@H]1C,0%,-1%,-5%,4%,4%,-28%
O=C(Nc1cccc(OC(F)(F)F)c1)c1ccc(-c2cccnc2)c2ccoc12,-35%,20%,?,-20%,?,?
Cc1ccc(S(=O)(=O)NC(CC(C)C)C(=O)N2CCN(C/C=C/c3ccccc3)CC2)cc1 (stereo not drawn),-12%,-1%,16µM*,-12%,?,16µM*
O=C(c1ccccc1)C1CN(c2ccccc2)CC1c1ccc(Cl)cc1 (stereo not drawn),5%,2%,?,-1%,-2%,16µM*
CCOc1ccccc1NC(=O)Cn1c(=O)n(CCC(=O)NCc2ccc3c(c2)OCO3)c(=O)c2ccccc21,0%,/,?,/,-5%,12µM*
CCOc1cc(C(c2c(C)[nH]n(-c3ccccc3)c2=O)c2c(C)[nH]n(-c3ccccc3)c2=O)ccc1O,8.9µM*,/,?,/,11µM*,5.2µM*
O=C(NCCc1csc(-c2ccccc2)n1)c1ccc(Br)o1,3%,8%,?,16%,-1%,21µM*
CCc1cccc(NC(=O)Nc2csc3c2CCCC3)c1,-27%,/,21µM*,/,?,23µM*
COc1ccc(-c2noc(N3CCCC(C(=O)Nc4ccc(C(C)=O)cc4)C3)n2)cc1 (stereo not drawn),-24%,-5%,?,-18%,-18%,?
Cc1cccc2cc(/C=N/NC(=O)c3ccccc3O)c(Cl)nc12,-32%,-21%,18µM*,0%,10µM*,?
O=C(Nc1ccc(C2=CN(Cc3ccccc3)CCC2=O)cc1)OCc1ccccc1,11%,-3%,-3%,0%,?,-10%
O=C(N=C1SC2CS(=O)(=O)CC2N1c1ccccc1)c1cccc([N+](=O)[O-])c1 (stereo not drawn),5%,-2%,-19%,9%,3%,2%
CSc1ccccc1C(=O)OCC(=O)Nc1cccnc1Cl,-1%,-2%,5%,-7%,-1%,-18%
CC(=O)Nc1ccc(NC(=O)CSc2nnc(-c3cccs3)n2C)cc1,-2%,2%,9%,16%,0%,0%
Cc1cc(C)c(CSc2nnc(C)n3c2cc2occc23)c(C)c1,-101%,/,18µM*,/,?,21µM*
O=C(CCCc1cccs1)Nc1nc2c(s1)CCCC2,4%,-14%,-27%,0%,5%,-21%
O=C1C2C3C=CC(CC3)C2C(=O)N1c1ccc(Br)cc1[N+](=O)[O-] (stereo not drawn),-2%,9%,-10%,8%,0%,-39%
CC(=O)c1cccc(-c2ccnc3c2CC(C(=O)Nc2cccc(N(C)C)c2)O3)c1 (stereo not drawn),-26%,?,?,?,41%,?
CCOc1ccc(NC(=O)CN(C)C2=NS(=O)(=O)c3ccccc32)cc1,-26%,4%,-19%,5%,-11%,-25%
CN(C)CCCNc1nc(-c2ccc(Cl)cc2)nc2ccccc12,-56%,?,?,?,?,?
Cc1cc2nc(-c3cccc(NC(=O)c4ccc(Br)o4)c3C)oc2cc1C,-28%,?,?,-30%,-17%,23µM*
Cn1cc(CN2CCc3ccccc3C2)c2ccccc21,-29%,?,9.2µM*,-5%,-12%,?
CC(C)CC1C(=O)N(Cc2cn(CCC3OCCCO3)nn2)CCS(=O)(=O)N1Cc1ccc(-c2ccc(Cl)cc2)cc1 (stereo not drawn),-39%,-27%,?,-7%,7%,?
SMILES,HepG2 viability,HT1080 IDH1KD tx,DT40 TDP1 CPT,HT1080-NT tox,TGFb SMAD3 inh,TDP1 cell noCPT
CCOC(=O)CC1(C)Oc2cc(Cl)ccc2N1S(=O)(=O)c1ccc(C)cc1 (stereo not drawn),/,-26%,?,-17%,/,?
Cc1ccc(-c2nc3ccc(Cl)cc3c(=O)n2O)cc1,-22%,-27%,?,-25%,-12%,16µM*
COc1cc(C(C)=O)ccc1OCC(=O)NCC(c1ccc(F)cc1)N1CCOCC1 (stereo not drawn),3%,8%,-19%,3%,0%,-14%
O=C(NC(Cc1ccc(O)cc1)C(=O)N=Nc1c(O)[nH]c2ccccc12)c1ccccc1 (stereo not drawn),-2%,15%,-3%,6%,-7%,-19%
COc1cc(OC)c(OC)cc1/C=C/c1nc2ccccc2o1,-28%,/,?,/,6%,13µM*
COc1cccc2c1cc1c(=O)n(CC(=O)N3CCN(c4ccc(Cl)cc4)CC3)nc(C)n12,1%,/,-5%,/,-13%,-12%
Cc1ccc(C(=O)C[n+]2cc(-c3ccc(C)cc3)n3c2CCCCC3)cc1,-11%,18µM*,0.21µM*,13µM*,?,0.15µM*
Cc1ccc(-c2nc(CS(=O)(=O)CC(=O)N3CCc4ccccc4C3)c(C)o2)cc1,-12%,-14%,18µM*,2%,-15%,21µM*
COc1ccc(N2C[C@H](CSC)[C@@H](CC(=O)Nc3ccc(Br)cc3)C2=O)cc1,-56%,-25%,?,-14%,-28%,21µM*
Cc1ccc(NC(=O)Cn2c(-c3cncs3)nc3ccccc32)cc1Br,-12%,/,?,/,1%,?
COc1ccccc1NS(=O)(=O)c1cc(-c2cc(C)no2)ccc1OC,4%,-28%,-13%,-15%,1%,-14%
CCOc1ccc(N=C2NC(=O)CS2)cc1,0%,0%,-10%,-2%,0%,9%
